The whole screen tested about 5,500 compounds, of which about 2,000 (36%) were called active. Another 18% or so got no clear call; they are omitted. Rule as the data show it: active = normalized growth mostly below about 0.91 (no sharp cut-off); inconclusive = no clear call, values can overlap the other calls; inactive = mostly above about 0.92. This is one part of the list.
Test: chemical genetic growth profiling, strain panel (AID 1159580);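 also: tested at 20 µM; growth read once vehicle control cultures reached saturation at 30 °C; 1 = growth at the plate median or of vehicle wells; lower values mean less growth of the strain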
Conditions: growth OD

Measured: normalized growth

C[N+]12CCC(CC1)C(OC(=O)C(O)(c1ccccc1)c1ccccc1)C2 (configuration not stated)
inactive: S. cerevisiae deletion strains, locus YJR075W, strain HOC1, hits give low values 0.982 | S. cerevisiae deletion strains, locus YKL009W, strain mrt4, hits give low values 0.998 | S. cerevisiae deletion strains, locus YKL068W, hits give low values 0.985 | S. cerevisiae deletion strains, locus YKL085W, strain MDH1 (second series), hits give low values 0.994 | S. cerevisiae deletion strains, locus YKL085W, strain MDH1, hits give low values 0.994 | S. cerevisiae deletion strains, locus YKL160W, strain elf1, hits give low values 0.962 | S. cerevisiae deletion strains, locus YKL190W, strain CNB1, hits give low values 1 | S. cerevisiae deletion strains, locus YKR001C, strain vps1, hits give low values 0.958 | S. cerevisiae deletion strains, locus YKR026C, strain gcn3, hits give low values 0.984 | S. cerevisiae deletion strains, locus YKR091W, strain srl3, hits give low values 0.972 | S. cerevisiae deletion strains, locus YLL001W, strain dnm1, hits give low values 0.922 | S. cerevisiae deletion strains, locus YLL026W, hits give low values 0.975 | S. cerevisiae deletion strains, locus YLL041C, strain sdh2, hits give low values 1 | S. cerevisiae deletion strains, locus YLR027C, strain aat2, hits give low values 0.977 | S. cerevisiae deletion strains, locus YLR039C, strain RIC1, hits give low values 1.02 | S. cerevisiae deletion strains, locus YLR058C, strain SHM2, hits give low values 0.985 | S. cerevisiae deletion strains, locus YLR102C, strain apc9, hits give low values 0.987 | S. cerevisiae deletion strains, locus YLR113W, strain HOG1, hits give low values 0.975 | S. cerevisiae deletion strains, locus YLR221C, strain rsa3, hits give low values 0.929 | S. cerevisiae deletion strains, locus YLR258W, strain gsy2, hits give low values 0.979 | S. cerevisiae deletion strains, locus YLR262C, strain YPT6 (second series), hits give low values 0.955 | S. cerevisiae deletion strains, locus YLR262C, strain YPT6, hits give low values 1 | S. cerevisiae deletion strains, locus YLR268W, strain sec22, hits give low values 0.906 | S. cerevisiae deletion strains, locus YLR320W, strain mms22, hits give low values 0.952 | S. cerevisiae deletion strains, locus YLR330W, strain CHS5, hits give low values 0.995 | S. cerevisiae deletion strains, locus YLR342W, strain FKS1 (second series), hits give low values 1.01 | S. cerevisiae deletion strains, locus YLR342W, strain FKS1, hits give low values 0.989 | S. cerevisiae deletion strains, locus YLR357W, strain rsc2, hits give low values 0.983 | S. cerevisiae deletion strains, locus YLR370C, strain arc18, hits give low values 0.966 | S. cerevisiae deletion strains, locus YLR371W, strain rom2, hits give low values 0.977 | S. cerevisiae deletion strains, locus YLR384C, strain iki3, hits give low values 0.985 | S. cerevisiae deletion strains, locus YLR418C, strain cdc73, hits give low values 0.955 | S. cerevisiae deletion strains, locus YML016C, strain PPZ1, hits give low values 0.989 | S. cerevisiae deletion strains, locus YML032C, strain rad52, hits give low values 0.96 | S. cerevisiae deletion strains, locus YML120C, strain ndi1, hits give low values 0.939 | S. cerevisiae deletion strains, locus YML124C, strain tub3, hits give low values 0.985 | S. cerevisiae deletion strains, locus YMR058W, strain fet3, hits give low values 0.981 | S. cerevisiae deletion strains, locus YMR078C, strain ctf18, hits give low values 0.977 | S. cerevisiae deletion strains, locus YMR125W, strain sto1, hits give low values 0.924 | S. cerevisiae deletion strains, locus YMR129W, hits give low values 1.01 | S. cerevisiae deletion strains, locus YMR205C, strain PFK2, hits give low values 0.948 | S. cerevisiae deletion strains, locus YMR223W, strain ubp8, hits give low values 1.01 | S. cerevisiae deletion strains, locus YMR231W, strain pep5, hits give low values 1 | S. cerevisiae deletion strains, locus YMR263W, strain SAP30, hits give low values 0.985 | S. cerevisiae deletion strains, locus YMR307W, strain GAS1, hits give low values 1 | S. cerevisiae deletion strains, locus YNL067W, strain RPL9B, hits give low values 0.978 | S. cerevisiae deletion strains, locus YNL071W, strain lat1, hits give low values 1 | S. cerevisiae deletion strains, locus YNL128W, strain TEP1, hits give low values 0.998 | S. cerevisiae deletion strains, locus YNL153C, strain GIM3, hits give low values 0.98 | S. cerevisiae deletion strains, locus YNL183C, strain NPR1, hits give low values 0.932 | S. cerevisiae deletion strains, locus YNL209W, strain ssb2, hits give low values 0.978 | S. cerevisiae deletion strains, locus YNL233W, strain BNI4, hits give low values 0.978 | S. cerevisiae deletion strains, locus YNL248C, strain rpa49, hits give low values 0.984 | S. cerevisiae deletion strains, locus YNL250W, strain rad50, hits give low values 0.985 | S. cerevisiae deletion strains, locus YNL271C, strain bni1, hits give low values 0.974 | S. cerevisiae deletion strains, locus YNL298W, strain CLA4, hits give low values 0.984 | S. cerevisiae deletion strains, locus YNL307C, strain MCK1, hits give low values 0.969 | S. cerevisiae deletion strains, locus YNL322C, strain KRE1 (second series), hits give low values 0.966 | S. cerevisiae deletion strains, locus YNL322C, strain KRE1, hits give low values 0.998 | S. cerevisiae deletion strains, locus YNR049C, strain mso1, hits give low values 0.973 | S. cerevisiae deletion strains, locus YNR052C, strain pop2, hits give low values 0.986 | S. cerevisiae deletion strains, locus YOL006C, strain TOP1, hits give low values 0.965 | S. cerevisiae deletion strains, locus YOL012C, strain htz1 0.92 | S. cerevisiae deletion strains, locus YOL147C, strain pex11, hits give low values 0.985 | S. cerevisiae deletion strains, locus YOR001W, strain rrp6, hits give low values 1.04 | S. cerevisiae deletion strains, locus YOR061W, strain CKA2, hits give low values 0.99 | S. cerevisiae deletion strains, locus YOR069W, strain VPS5, hits give low values 0.986 | S. cerevisiae deletion strains, locus YOR070C, strain gyp1, hits give low values 0.985 | S. cerevisiae deletion strains, locus YOR080W, strain dia2, hits give low values 0.97 | S. cerevisiae deletion strains, locus YOR083W, strain WHI5, hits give low values 0.965 | S. cerevisiae deletion strains, locus YOR106W, strain vam3, hits give low values 0.951 | S. cerevisiae deletion strains, locus YOR136W, strain idh2, hits give low values 0.979 | S. cerevisiae deletion strains, locus YOR144C, strain elg1, hits give low values 0.984 | S. cerevisiae deletion strains, locus YOR184W, strain ser1, hits give low values 0.96 | S. cerevisiae deletion strains, locus YOR231W, strain MKK1, hits give low values 0.98 | S. cerevisiae deletion strains, locus YOR265W, strain rbl2, hits give low values 0.986 | S. cerevisiae deletion strains, locus YOR270C, strain vph1, hits give low values 0.995 | S. cerevisiae deletion strains, locus YOR290C, strain snf2, hits give low values 0.966 | S. cerevisiae deletion strains, locus YOR316C, strain cot1, hits give low values 0.975 | S. cerevisiae deletion strains, locus YPL051W, strain arl3, hits give low values 0.987 | S. cerevisiae deletion strains, locus YPL055C, strain LGE1, hits give low values 0.992 | S. cerevisiae deletion strains, locus YPL078C, strain atp4, hits give low values 0.958 | S. cerevisiae deletion strains, locus YPL106C, strain sse1, hits give low values 0.94 | S. cerevisiae deletion strains, locus YPL240C, strain hsp82, hits give low values 0.996 | S. cerevisiae deletion strains, locus YPL241C, strain CIN2, hits give low values 0.996 | S. cerevisiae deletion strains, locus YPL256C, strain CLN2, hits give low values 0.959 | S. cerevisiae deletion strains, locus YPR119W, strain clb2, hits give low values 0.983 | S. cerevisiae deletion strains, locus YPR141C, strain kar3, hits give low values 0.967 | S. cerevisiae deletion strains, locus YPR163C, strain tif3, hits give low values 0.973 | S. cerevisiae deletion strains, locus YPR167C, strain met16, hits give low values 0.978 | S. cerevisiae deletion strains, strain wtn01, hits give low values 0.964 | S. cerevisiae strains, strain wild type, hits give low values 0.992
